Assay outcomes: PubChem, several laboratories
The sample as a whole holds a higher share of hits than the screen did.
BAP1 block: inhibitors of BAP1 deubiquitinase, primary screen, biochemical, Ub-AMC fluorescence, kinetic. 0.48% of 72,000 active. recombinant BAP1, Ub-AMC hydrolysis fluorescence kinetic; active compounds read low. AID 436, 2006. calls only at 20 µM;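 active = activity remaining at or below 50% of control, provided the compound also passes the data quality filters; inactive = the rest, including low values that fail the filters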
Target sequence (Q92560 whole entry, looked up): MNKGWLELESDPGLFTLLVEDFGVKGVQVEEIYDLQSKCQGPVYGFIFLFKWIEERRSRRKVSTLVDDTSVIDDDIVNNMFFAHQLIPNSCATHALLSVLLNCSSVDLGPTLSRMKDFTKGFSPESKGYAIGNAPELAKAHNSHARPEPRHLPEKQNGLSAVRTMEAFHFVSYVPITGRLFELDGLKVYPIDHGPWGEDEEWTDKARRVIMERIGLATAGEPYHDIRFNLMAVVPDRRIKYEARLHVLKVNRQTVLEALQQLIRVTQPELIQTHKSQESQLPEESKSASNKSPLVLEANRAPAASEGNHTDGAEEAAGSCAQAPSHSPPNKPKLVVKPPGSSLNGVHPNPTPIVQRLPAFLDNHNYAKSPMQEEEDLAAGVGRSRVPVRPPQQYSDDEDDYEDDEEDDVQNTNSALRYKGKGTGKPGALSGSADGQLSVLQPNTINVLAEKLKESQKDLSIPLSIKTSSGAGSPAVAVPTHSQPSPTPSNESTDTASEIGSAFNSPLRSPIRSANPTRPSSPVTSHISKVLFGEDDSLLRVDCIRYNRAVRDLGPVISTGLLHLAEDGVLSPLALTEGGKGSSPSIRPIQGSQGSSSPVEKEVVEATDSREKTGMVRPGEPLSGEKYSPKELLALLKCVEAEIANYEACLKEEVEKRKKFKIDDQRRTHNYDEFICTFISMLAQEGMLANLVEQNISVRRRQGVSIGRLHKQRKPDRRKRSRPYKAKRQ
D1 allo mod: D1 CRE-luciferase signal change, two-sided – cell-based, HEK293 D1, dopamine EC30, D1 allosteric modulator project, primary screen. D(1A) dopamine receptor (Homo sapiens), P21728. dopamine EC30 potentiation; actives deviate in either direction. B-score at 10 µM. 5.9% of 58,000 active. AID 641, 2007;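 active = luminescence count or its row- and column-corrected plate score outside the 99.7% band of the plate's sample wells, on either side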
DAT uptake mod: changed hDAT dopamine uptake under cocaine IC80, either direction, primary screen, cocaine antagonist project, cell-based, LLC-PK1 hDAT, [14C]-dopamine uptake, MLSMR; LLC-PK1 hDAT cells, [14C]-dopamine uptake with cocaine IC80; actives deviate in either direction; B-score at 10 µM; 1.3% of 110,000 active; AID 449768, 2010;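 active = Z score or B-score, a plate-position-corrected score, falls beyond the plate's 99.7% confidence bounds, in either direction; inactive = both scores lie inside the 99.7% bounds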
D1 mod confirm: D1 receptor positive allosteric modulators, retest, confirmation, cell-based, HEK293 D1, CRE-luciferase, duplicate; shares compounds with D1 allo mod; luminescence at 10 µM; dopamine EC30 potentiation; active compounds read high; 88% of 2,200 active; AID 642, 2007;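 active = luminescence in either of two replicates above the same-plate mean plus 3 SD of the low-dose dopamine control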
D1 no dopamine: D1 receptor agonism without dopamine, confirmation, mechanism study for D1 allosteric modulator project, cell-based, HEK293 D1, CRE-luciferase, secondary assay 1; shares compounds with D1 allo mod; luminescence, no dopamine; active compounds read high; luminescence at 10 µM; 0.8% of 1,900 active; AID 646, 2007; in the data active = luminescence above about 3900
Isoprot counter: alters isoproterenol CRE-luciferase response in HEK293 cells. shares compounds with D1 allo mod. HEK293 D1 CRE-luciferase, isoproterenol EC30 counter-screen; active compounds read high. luminescence at 10 µM. 63% of 2,200 active. AID 647;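 active = luminescence in either replicate above plate mean of wells with a partly effective reference agonist dose plus 3 SD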;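 also: isoproterenol raises cAMP through native beta-adrenoceptor Gs so signal bypasses D1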
Of the large screens only hits and unclear results are named; the others gave an inactive call (follow-up assays come after a bar, where shown).

O=C(Nc1cc(NC(=O)C2CCCCC2)cc(-c2nc3ccccc3o2)c1)C1CCCCC1	none (no result: D1 allo mod, DAT uptake mod)
CCOC(=O)c1sc(=S)n(CC)c1N	D1 allo mod 5.1 | D1 mod confirm 10812 | D1 no dopamine inactive | Isoprot counter inactive
FC(F)(F)c1cc(-c2ccco2)nc(-n2nc(C(F)(F)F)cc2C2CC2)n1	D1 allo mod 5.25 | D1 mod confirm inactive | D1 no dopamine inactive | Isoprot counter 3760
COc1cc2nc(-c3ccc4c(c3)C(=O)N(c3ccccc3OC)C4=O)oc(=O)c2cc1OC	none (no result: D1 allo mod, DAT uptake mod)
CCn1c(=O)c2cc(S(=O)(=O)NC3CCCCC3)ccc2n(CC)c1=O	D1 allo mod 4.2 | D1 mod confirm 6924 | D1 no dopamine inactive | Isoprot counter inactive
Cn1c(=O)[nH]c(=O)c2c1nc(SCC(=O)O)n2CCc1ccccc1	none
Cc1ccc(Cn2c(N3CCCCCC3)nc3c2c(=O)[nH]c(=O)n3C)cc1	D1 allo mod 3.1 | D1 mod confirm 9560 | D1 no dopamine inactive | Isoprot counter 3704
Cc1ccc(S(=O)(=O)N2CCN(c3ccc([N+](=O)[O-])c(NC(C)C45CC6CC(CC(C6)C4)C5)c3)CC2)cc1 (centres undefined)	none (no result: D1 allo mod, DAT uptake mod)
CCOc1cc(C(=O)Nc2cccc3c2C(=O)c2ccccc2C3=O)cc(OCC)c1OCC	none (no result: D1 allo mod, DAT uptake mod)
CCN(CC)CCn1c(NC(C)=O)nc2ccccc21	none (no result: D1 allo mod, DAT uptake mod)
CC(=O)c1ccc(NC(=NS(=O)(=O)c2ccc(C)cc2)c2ccccc2)cc1	none (no result: D1 allo mod, DAT uptake mod)
CCOc1nc(Nc2ccc(OC)c(Cl)c2)nc(N2CCN(c3ccc(OC)cc3)CC2)n1	none (no result: BAP1 block, D1 allo mod)
CCOc1ccc(C2C(C#N)=C(N)SC(N)=C2C#N)cc1OC	D1 allo mod 6.06 | D1 mod confirm 10912 | D1 no dopamine inactive | Isoprot counter inactive
FC(F)(F)c1nnc2ccc(N3CCCCCC3)nn12	D1 allo mod 3.5 | D1 mod confirm 8220 | D1 no dopamine inactive | Isoprot counter 3372
Cc1ccc(C2(C)NC(=S)N(c3ccccc3)N2)cc1 (centres undefined)	none (no result: D1 allo mod, DAT uptake mod)
Cc1cc(C)c2oc(-c3ccc(C)c(N=Cc4cccc([N+](=O)[O-])c4O)c3)nc2c1	none (no result: D1 allo mod, DAT uptake mod)
CCOC(=O)c1sc(NC(=O)CSc2nnc(C(C)C)n2C)nc1C	none (no result: BAP1 block, D1 allo mod)
Cc1cc(C)n(-c2nc3c(c(=O)[nH]c(=O)n3C)n2C)n1	D1 allo mod 1.77 | D1 mod confirm inactive | D1 no dopamine inactive | Isoprot counter inactive
CCOC(=O)c1nnn(-c2nonc2N)c1-c1ccc(OCC)cc1	none
O=S(=O)(c1ccccc1C(F)(F)F)N1CCOCC1	D1 allo mod 4.88 | D1 mod confirm inactive | D1 no dopamine inactive | Isoprot counter inactive
C=C1c2ccccc2NC(=O)N1c1cccc(Cl)c1	none (no result: D1 allo mod, DAT uptake mod)
C=CCSc1nncn1/N=C/c1ccc(OC)cc1	none
Cc1cc(NC(=O)Nc2cc(C)nn2-c2ccccc2)n(-c2ccccc2)n1	none
CCCN1Cc2cccc(C(=O)NC3CCCC3)c2C1=O	D1 allo mod 12.2 | D1 mod confirm 16648 | D1 no dopamine inactive | Isoprot counter 4220
COc1cccc(C(=O)Oc2ccc(N3C(=O)C4CCCCC4C3=O)cc2)c1 (centres undefined)	none (no result: D1 allo mod, DAT uptake mod)
COc1cccc(Cn2nnc(C(=O)NCc3ccc(F)cc3)c2N)c1	none
O=C1c2ccccc2C(=O)c2c1cccc2S(=O)(=O)N1CCOCC1	none (no result: D1 allo mod, DAT uptake mod)
O=S(=O)(c1ccccc1)c1nc(-c2ccccc2)oc1NCc1cccnc1	none
Cc1cc(NCCCn2ccnc2)n2c(nc3ccccc32)c1C#N	D1 allo mod 3.87 (not shown: BAP1 block) | D1 mod confirm 7832 | D1 no dopamine inactive | Isoprot counter inactive
OCCn1nc2c3ccccc3nc-2n(-c2ccccc2)c1=S	D1 allo mod 5.86, DAT uptake mod -7.2 | D1 mod confirm 7812 | D1 no dopamine inactive | Isoprot counter inactive
c1ccc2nc3c(nc2c1)c1ccccc1n3CCN1CCOCC1	D1 allo mod 9.48 | D1 mod confirm 18764 | D1 no dopamine inactive | Isoprot counter 4556
CCOc1cc(CN2CCN(C(=O)c3ccco3)CC2)ccc1OC	none
CN(CC(=O)NC(c1ccccc1)c1ccccc1)Cc1nc2ccccc2c(=O)[nH]1	none (no result: BAP1 block, D1 allo mod)
CCOC(=O)c1c(NC(=O)c2ccoc2C)sc2c1CCC(C(C)(C)C)C2 (centres undefined)	none (no result: D1 allo mod, DAT uptake mod)
CS(=O)(=O)Nc1ccc(C(=O)OC2CCCCC2)cc1	none (no result: D1 allo mod, DAT uptake mod)
S=C1NC(c2ccc(Br)cc2)=CC(c2ccccc2Cl)N1 (centres undefined)	none (no result: D1 allo mod, DAT uptake mod)
C1CCC(c2nn3c(-c4n[nH]c5c4CCC5)nnc3s2)CC1	D1 allo mod 6.32 (not shown: BAP1 block) | D1 mod confirm 15420 | D1 no dopamine inactive | Isoprot counter inactive
Cc1ccc(-c2nsc3c(N4CCC(C(N)=O)CC4)ncnc23)cc1	none (no result: D1 allo mod, DAT uptake mod)
O=C(O)CCSCC(=O)Nc1c(C(=O)C2CC2)oc2ccccc12	D1 allo mod 8.3 | D1 mod confirm 14596 | Isoprot counter 3444
CC(=O)Nc1cccc2c1C(=O)c1ccccc1C2=O	none (no result: D1 allo mod, DAT uptake mod)
COc1ccc(CNC(=O)c2c(O)c3cccc4c3n(c2=O)CCC4)cc1OC	D1 allo mod 6.25 | D1 mod confirm 10888 | D1 no dopamine inactive | Isoprot counter 3828
CC1(C)Cc2c(C#N)c(N3CCN(C(=O)c4ccco4)CC3)nc(Cc3ccccc3)c2CO1	none (not shown: BAP1 block, D1 allo mod)
COc1ccc(-c2ccc(SCC(=O)N3CCOCC3)nn2)cc1OC	D1 allo mod 12 | D1 mod confirm 27680 | D1 no dopamine inactive | Isoprot counter 4596
Cc1cc(C)c2nc(N3CCCC(C(=O)NCCN4CCOCC4)C3)sc2c1 (centres undefined)	none
CCSc1nc2c(c(=O)n1C1CCOC(C)(C)C1)C1(CCCCC1)Cc1ccccc1-2 (centres undefined)	none (no result: D1 allo mod, DAT uptake mod)
CCOC(=O)c1cc2c(C(F)(F)F)cc(-c3cccnc3)nc2o1	D1 allo mod 5.3 (not shown: BAP1 block) | D1 mod confirm 6932 | D1 no dopamine inactive | Isoprot counter 2892
Clc1ccc(C=Cc2nc(-c3ccccc3)c3ccccn23)cc1	none (no result: D1 allo mod, DAT uptake mod)
CCC1CCc2c(sc3ncnc(N4CCOCC4)c23)C1 (centres undefined)	D1 allo mod 17 | D1 mod confirm 15132 | D1 no dopamine inactive | Isoprot counter 3760
CCOC(=O)c1cc2c(=O)n3ccccc3nc2n(CC(C)C)c1=NC(=O)c1ccco1	D1 allo mod 8.3 | D1 mod confirm 18960 | D1 no dopamine inactive | Isoprot counter 4124
CCOC(=O)c1c(C)oc2c1c(C=NCC1CCCO1)c(O)c1ccccc12 (centres undefined)	none
Clc1ccccc1-c1nnc2sc(-c3cccs3)nn12	D1 allo mod 10.7 (not shown: BAP1 block) | D1 mod confirm 14324 | D1 no dopamine inactive | Isoprot counter 4852
CC(C)Cc1nc(N2CCN(C(=O)c3ccco3)CC2)c(C#N)c2c1CCC2	D1 allo mod 7.53 | D1 mod confirm 12548 | D1 no dopamine inactive | Isoprot counter 3420
Cc1cccc(C)c1NC1=NC2(CCCCC2)N=C(N)N1	none
Cc1ccc([N+](=O)[O-])c(NC(=O)c2ccc([N+](=O)[O-])cc2)c1	none (no result: D1 allo mod, DAT uptake mod)
